This note sets out measurements from ChEMBL document CHEMBL1201862, “PubChem BioAssay data set” (2004).

The whole screen tested about 57,000 sequences, of which about 4,000 (7%) were called active. Cut-off read from the data, not from the text of the source: active = GI50 up to about 1.1 µM and inactive = higher. Only a sample is shown. Potency and affinity values are given separately.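 Values below derive from 48-hour exposures of cells grown in 96-well plates, with endpoints linearly interpolated between the two concentrations bracketing the appropriate inhibition level. GI50 is the concentration that inhibits growth by half.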

The assay concerns M14. In words: NCI tumour cell line growth inhibition, 48 h.
The substance “mu-(1,7-nanodiamine-N,N')bis-(cis-aminedichloroplatimum (II)), CHEMBL2146215” displayed a GI50 of 7.78 µM. “cis-Bis[[(trimethylsilyl)methyl]amino]tetrachloroplatinum(IV), CHEMBL2146191” yielded a GI50 of 3.5 µM. Turning to “[Bis(aminomethyl)dimethylsilane]dichloroplatinum (II), CHEMBL2146201”, the GI50 amounted to 22.9 µM. The figure for “[Bis(aminomethyl)diethylsilane]tetrachloroplatinum(IV), CHEMBL2146203” is 1.38 µM; for “[Bis(aminomethyl)tetramethylenesilane]dichloropaltinum(II), CHEMBL2146205” it is 13.5 µM. For “[Bis(aminomethyl)ethylmethylsilane]tetrachloroplatinum(IV), CHEMBL2146192”, the GI50 stood at 2.68 µM. With “[Bis(aminomethyl)tetramethylenesilane]tetrachloropaltinum(IV), CHEMBL2146189”, the GI50 was 6.11 µM. Turning to CISPLATIN, CHEMBL11359, the GI50 is 1.95 µM. Take “[Bis(aminomethyl)dimethylsilane]tetrachloroplatinum(IV), CHEMBL2146190”: the GI50 stood at 7.45 µM. Regarding “[Bis(aminomethyl)pentamethylenesilane]tetrachloropaltinum(IV), CHEMBL2146204”, the GI50 was determined as 2.13 µM.

The substance “[Bis(aminomethyl)pentamethylenesilane]dichloropaltinum(II), CHEMBL2146202” had a GI50 of 1.92 µM.
